# Laboratory results: ChEMBL document CHEMBL4513154, “CO-ADD screening of Jain University (India) compounds”
# Potency and affinity values are given separately.
# How the values were obtained:
# [1] = system: Staphylococcus aureus; conditions: Concentration 32 ug.mL-1; ASSAY_TEST Inhibition of Bacterial Growth; detection method Absorption (OD600); MEDIA CAMHB; plate type 384well; NBS; CORNING #3640; time 18 hr
# [2] = system: Escherichia coli; conditions: Concentration 32 ug.mL-1; ASSAY_TEST Inhibition of Bacterial Growth; detection method Absorption (OD600); MEDIA CAMHB; plate type 384well; NBS; CORNING #3640; time 18 hr
Structure (SMILES),Inhibition [1] [%],Inhibition [2] [%]
Clc1ccc2c(c1)nc(-c1cscn1)n2Cc1ccc(Cl)nc1,-10.99,-7.54
Clc1ccc(Cn2c(-c3cscn3)nc3c(Cl)cccc32)cn1,-6.34,-8.9
Clc1ccc(Cn2c(-c3cscn3)nc3ccccc32)cn1,3.88,-1.48
